Measured values as given in PMC4552634, “A New Set of Chemical Starting Points with Plasmodium falciparum Transmission-Blocking Potential for Antimalarial Drug Discovery” (PLoS ONE, 2015).
The whole screen tested about 13,000 compounds, of which about 3,200 (25%) showed an effect of 50% or more. The list shows a part of the results.

What follows are molecules tested on P. falciparum stage V gametocytes. Conditions: 48 h, 5 µM; inhibitor.
Design: BacTiter-Glo ATP luminescence viability of purified stage V gametocytes in 384-well plates, per cent inhibition versus DMSO

SMILES	% Inhibition [%]
FC(F)(F)c1ccc2[nH]c(-c3ccc(-c4ccc(CN5CCN(c6cnccn6)CC5)cc4)cc3)nc2c1.O=C(O)C(F)(F)F [TCMDC-132678]	-10.34
c1ccc2c(NCCCCCCCCNc3ccnc4ccccc34)ccnc2c1 [TCMDC-137751]	124.8
Cc1cccc2nc(-c3ccc(-c4ccc(NC(=O)Nc5ccc(Cl)c(Cl)c5)cc4)s3)[nH]c12 [TCMDC-133273]	-52.78
COc1ccc(CNC2CCN(C)CC2)cc1-c1ccc(S(=O)(=O)NCCc2ccccn2)c(F)c1 [TCMDC-132264]	102.9
COc1cc(OC)nc(-c2cccc(NC(=O)c3ccc4c(=O)n(CCN5CCCCC5)cnc4c3)c2)n1 [TCMDC-132360]	-43.17
Cc1cc(N[C@@H](Cc2ccccc2)C(=O)NCCOc2ccccc2)nc(Nc2ccccc2)n1 [TCMDC-134735]	6.483
CC(=O)N[C@H](C(=O)Nc1ccc(-c2ccc(-c3nc4cc(C(F)(F)F)ccc4[nH]3)s2)cc1)C(C)C [TCMDC-136852]	-48.64
COc1ccccc1CCNc1nc(C)cc(N[C@@H](Cc2ccccc2)C(=O)NCCc2ccccc2)n1 [TCMDC-134803]	83.15
CCOC(=O)CCc1cc(F)c(F)c(OC[C@H](O)CNC(C)(C)C(O)c2ccc3ccccc3c2)c1 (stereo partly drawn) [TCMDC-141731]	-25.49
CC(C)[C@@H](C(=O)NCc1cccc(C(F)(F)F)c1)N1C(=O)CCC1C(=O)Nc1ccc([N+](=O)[O-])cc1 (stereo partly drawn) [TCMDC-141408]	-12.94
c1ccc(CNc2cc(-c3ccccn3)nc(-c3ccccn3)n2)cc1 [TCMDC-125421]	-1.689
COc1ccc(C2CCN(CCCCNC(=O)c3ccc(NC(=O)c4ccc(Cl)cc4)cc3)CC2)c(C)c1 [TCMDC-138359]	-1.308
CC(C)(C)c1ccc(NC(=O)c2cccc(CN3CCCN(Cc4cccc(C#N)c4)CC3)c2)cc1 [TCMDC-135981]	-19.29
CC(C)Cc1nc(N2CCOCC2)c2nnn(Cc3ccccc3)c2n1 [TCMDC-124394]	7.117
COc1cccc(C2CCCN(CCCCNC(=O)c3ccc(NC(=O)c4ccc(Cl)cc4)cc3)C2)c1 (centres unmarked) [TCMDC-138283]	16.5
c1ccc(-c2cccc(-c3ccccn3)n2)nc1 [TCMDC-123985]	-15.75
COc1cc(C(=O)NC2CCN(Cc3ccccc3)CC2)ccc1-c1nc2c(Cl)cc(C(F)(F)F)cc2[nH]1 [TCMDC-140085]	-15.98
O=C(Nc1ccc(Oc2ccccc2)cc1)NC1CCC(CN2CCC(c3c[nH]c4ccccc34)CC2)CC1 (centres unmarked) [TCMDC-140186]	102.3
Cc1cccc2[nH]c(-c3cccc(-c4ccc(NC(=O)C(C)(C)c5ccccn5)cc4)c3)nc12 [TCMDC-137053]	15.43
O=C(Nc1cccc(-c2csc(-c3nc4ccccc4[nH]3)c2)c1)c1ccncc1 [TCMDC-132402]	13.78
CCOC(=O)c1c(C)n(-c2ccccc2)c2ccc(O)cc12 [TCMDC-125483]	-27.27
CN(C)C1CCN(CC#Cc2cc3ncnc(Nc4ccc(OCc5cccc(F)c5)c(Cl)c4)c3s2)CC1 [TCMDC-138804]	11.68
Cc1cc(=O)c(-c2cccc(Oc3ccc(Cl)cc3)c2)c(C)[nH]1 [TCMDC-137415]	52.21
CN1CCCC(CN2CCN(Cc3cccc(-c4ccc(-c5nc6ccccc6[nH]5)s4)c3)CC2)C1.O=C(O)C(F)(F)F (centres unmarked) [TCMDC-133904]	49.15
O=C(/C=C/c1cccc(C(F)(F)F)c1)NCCCCCN1CCN(C(=O)Nc2ccc(Cl)c(Cl)c2)CC1 [TCMDC-135794]	-9.962

SMILES	% Inhibition [%]
COc1ccc(CCNCCCCCCNCCc2ccc(-c3ccccc3)cc2)cc1OC [TCMDC-131267]	96.14
NC(N)=NC(=O)Nc1cc(F)c(Cl)c(Cl)c1 [TCMDC-137462]	6.486
CC(C)Oc1cc2c(cc1NS(=O)(=O)c1ccc(-c3ccc(Cl)cc3)cc1)CCN(C)CC2 [TCMDC-141459]	21.1
N=C(N)NCCN(Cc1ccccc1)c1ccc(Cl)cc1 [TCMDC-131838]	72.85
COc1ccc(-c2cccc(NC(=O)c3ccc(C#N)cc3)c2)cc1CN(C)CCN(C)C [TCMDC-133341]	14.59
CCN(CCCN1CCCCC1)c1cc(C)nc(Nc2ccc(Cl)cc2C)n1 [TCMDC-132447]	51.94
COc1ccc(-c2ccc(NC(=O)c3ccc(C#N)cc3)cc2)cc1CN1CCC(O)CC1 [TCMDC-132522]	-51.71
CCOc1ccc2nc(C)cc(NN=Cc3ccccc3)c2c1 [TCMDC-142094]	-27.91
CCCN(CCC)S(=O)(=O)c1ccc(C(=O)Nc2nc3ccc(-c4cc(=O)[nH]c(Nc5ccccc5Cl)n4)cc3[nH]2)cc1 [TCMDC-135852]	-12.1
Cc1cc(-c2cccc3c(C(=O)N4CCc5cc6nccc(N7CCCN(C)CC7)c6cc54)cccc23)cc(C)n1 [TCMDC-140244]	100.8
O=C(O)C1Cc2c([nH]c3ccccc23)C(c2ccc(Cl)cc2Cl)N1 (centres unmarked) [TCMDC-125815]	25.42
Cc1[nH]c(C)c(-c2ccc(Oc3ccc(Cl)cc3Cl)cc2)c(=O)c1Br [TCMDC-137533]	62.65
O=C(/C=C/c1cc(C(F)(F)F)ccc1F)NC1CCC(CN2CCC(c3c[nH]c4ccccc34)CC2)CC1 (centres unmarked) [TCMDC-139855]	-4.527
COc1ccc(-n2ccnc2SCC(=O)Nc2cc(C)ccc2C)c(OC)c1 [TCMDC-123824]	-3.768
O=S(=O)(Nc1cccc(CCN2CCC(N3CCCCC3)CC2)c1)c1ccc(Oc2ccccc2)nc1 [TCMDC-134073]	14.52
O[C@H]1[C@H](OCc2ccc(-c3ccccc3)cc2)CC[C@@H]1N1CCCCC1 [TCMDC-132078]	-8.021
CC(=O)Nc1nc(C(=O)Nc2cccc(-c3cccc(-c4nc5ccc(F)cc5[nH]4)c3)c2)cs1 [TCMDC-137124]	18.32
c1ccc2[nH]c(CN(Cc3nc4ccccc4[nH]3)Cc3nc4ccccc4[nH]3)nc2c1 [TCMDC-124132]	-49.22
COc1ccc2nccc(CCN3CC(O)C(CNCc4ccc5c(n4)NC(=O)CS5)C3)c2n1 (centres unmarked) [TCMDC-136132]	27.64
COc1ccc2ncc(F)c(CCN3CC[C@@H](CNCc4ccc5c(c4C)OCCO5)C3)c2n1 [TCMDC-136057]	40.7
c1ccc(CN2CCC(NCc3ccccc3-c3cccc(CNCc4ccc5c(c4)OCO5)c3)CC2)cc1 [TCMDC-140474]	47.21
Cc1[nH]c(C)c(-c2ccc(-c3ccc(C(F)F)cc3)nc2)c(=O)c1Cl [TCMDC-132329]	58.86
O=C(N[C@H]1CCN(Cc2ccc(OCCN3CCNCC3)c(Cl)c2)C1)c1ccc(Cl)c(Cl)c1 [TCMDC-140274]	104.1
CN(C)Cc1c(O)ccc2[nH]c(-c3cccc(F)c3)nc12 [TCMDC-136535]	-72.73
Cc1ccc(NC(=O)NC2CCN(c3ccnc4cc(Cl)ccc34)C2)cc1 (centres unmarked) [TCMDC-133651]	27.92

SMILES	% Inhibition [%]
COc1ccc(OCCCON2C(N)=NC(N)=NC2(C)C)cc1 [TCMDC-131727]	-17.37
CN1CCCc2ccc(NC(=O)c3ccc(-c4cc(C(F)(F)F)nn4C)s3)cc2C1 [TCMDC-133945]	-15.63
CC(CN1CCN(C)CC1)C(=O)Nc1cccc(-c2ccc(-c3nc4ccccc4[nH]3)cc2)c1 (stereo not drawn) [TCMDC-137147]	83.04
COc1ccc2nccc([C@@H](O)CN3CCC(NCc4cc5sccc5nc4C(F)(F)F)CC3)c2c1 [TCMDC-141152]	4.239
C=CCOC(=O)N1CCC(CNCc2cccc(-c3cccc(-c4nc5cccc(C)c5[nH]4)c3)c2)C1.O=C(O)C(F)(F)F (stereo not drawn) [TCMDC-133038]	-20.08
CCCc1cc(N2CCC(N3CCCC3)CC2)nc(Nc2ccc(Cl)cc2)n1 [TCMDC-132386]	18.02
CN1CCC(Oc2ccc(CN3CC[C@H](NC(=O)c4ccc(F)c(F)c4)C3)c3ccccc23)C1 (some centres unmarked) [TCMDC-135278]	72.64
CC(C)(C)Oc1ccc(CC2NC3(C(=O)N(Cc4ccc(C(C)(C)C)cc4)c4ccccc43)C3C(=O)N(c4ccc(Br)cc4)C(=O)C23)cc1 (stereo not drawn) [TCMDC-139774]	1.203
c1ccc(-c2ccc3c(Nc4ccc5[nH]ccc5c4)ccnc3c2)nc1 [TCMDC-138200]	22.33
COc1ccc(Cl)cc1NC(=O)Nc1ccc2c(c1)CCN(C1CCC1)CC2 [TCMDC-136006]	9.191
CN1CCN(CC(=O)Nc2cccc(-c3cccc(-c4nc5ccc(F)cc5[nH]4)c3)c2)CC1 [TCMDC-136974]	72.37
CC(=O)Nc1ccc(CN(C)C2CCN(c3cc(NC(=O)c4cccc(C)c4)ccn3)CC2)cc1 [TCMDC-134982]	-8.957
COc1cc2c(cc1C(F)(F)F)N(C(=O)Nc1cc(OC(F)(F)F)cc(-c3cccnc3)c1)CC2 [TCMDC-139046]	-1.066
Brc1cc(CNCCCNc2nc3ccccc3[nH]2)sc1Br [TCMDC-139801]	12.5
Cc1cc(OCCCN2CCCC2)ccc1NC(=O)COc1ccc(Cl)cc1C(=O)c1cc(C#N)cc(C(F)(F)F)c1 [TCMDC-138904]	58.86
O=C(Nc1cccc(CN2CCCN(Cc3ccc(O)cc3)CC2)c1)c1cc2ccccc2s1 [TCMDC-141878]	32.43
Cc1cccc(Cl)c1S(=O)(=O)N1CCCCC(c2ccc(C(F)(F)F)cc2)=N1 [TCMDC-134535]	25.02
C=C(F)c1sc(CNCCCNc2nc3ccccc3[nH]2)c(C)c1Br [TCMDC-141307]	13.46
O=S(=O)(NC1CCC(CN2CCC(c3c[nH]c4ccccc34)CC2)CC1)c1ccc(Cl)c(Cl)c1 (centres unmarked) [TCMDC-140164]	18.4
CC(C)CNCc1cccc(-c2cccc(CN(C(=O)c3cccs3)C3CCN(Cc4ccccc4)CC3)c2)c1 [TCMDC-140565]	96.32
CCOc1ccc(-c2nonc2NC(=O)c2ccco2)cc1OCC [TCMDC-125197]	3.347
COc1ccc2nccc([C@@H](O)CN3CCC(NCC4COc5ccccc5O4)CC3)c2c1 (some centres unmarked) [TCMDC-140733]	86.29
COc1ccc(OC(C)CNC(=O)c2cc([N+](=O)[O-])ccc2-c2ccc(OC)cc2)cc1 (centres unmarked) [TCMDC-132303]	16.94
CCCCC1(c2ccc(F)cc2)NC(=O)N(CC(=O)c2cc(C)n(Cc3ccco3)c2C)C1=O (stereo not drawn) [TCMDC-125119]	0.3946
